# TSHR antag – Antagonists of the Thyroid Stimulating Hormone Receptor: HTS campaign; TSHR-expressing cells, TSH-stimulated cAMP HTRF, 2 h; stronger effect = lower value; activity change, negative = inhibition, % at 11.5 µM; actives 0.2% (n = 330,000); AID 504810, 2011;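 active = activity change below a set negative limit, meaning inhibition stronger than a set level, cut at about -70% in these data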; note: % is set by controls: 0 for no effect and ±100 for the full control effect
#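 Cell-based HTRF cAMP assay; TSHR cells + compound, TSH EC80 (4nM final), 2 h, 37 deg C. Lysis with anti-cAMP cryptate and cAMP-d2, 30 min RT, read 665/620 nm.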
# B2AR arrestin – qHTS assay of beta-arrestin-biased ligands of beta2-adrenergic receptor; Beta-2 adrenergic receptor (Homo sapiens), P07550; beta-arrestin recruitment to beta2AR, cell-based reporter; Potency, µM (series often up to 46.1 µM), inactives show at the highest dose activation, most hits filed as activators; actives 0.02% (n = 330,000); AID 492947, 2010; active = well fitted activation curve with a large enough effect;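 note: potency is the fitted concentration of half-maximal effect; 0% = DMSO controls and full agonism = EC100 isoproterenol or metaproterenol; nearly all actives have a fitted effect of over 65% in size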
# Target sequence (P07550 whole entry, looked up): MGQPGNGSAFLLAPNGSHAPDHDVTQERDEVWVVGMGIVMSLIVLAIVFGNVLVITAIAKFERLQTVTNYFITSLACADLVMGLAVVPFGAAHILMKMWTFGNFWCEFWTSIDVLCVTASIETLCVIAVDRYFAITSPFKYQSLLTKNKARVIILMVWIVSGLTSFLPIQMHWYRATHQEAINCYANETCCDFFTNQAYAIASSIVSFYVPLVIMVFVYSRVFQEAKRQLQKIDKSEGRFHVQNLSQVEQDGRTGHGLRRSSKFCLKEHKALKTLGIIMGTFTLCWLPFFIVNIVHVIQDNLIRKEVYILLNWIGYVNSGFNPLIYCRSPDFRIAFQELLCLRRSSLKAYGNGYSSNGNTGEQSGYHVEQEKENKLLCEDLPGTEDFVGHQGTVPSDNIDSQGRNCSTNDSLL
# D3 antag – qHTS of D3 Dopamine Receptor Antagonist: qHTS. AID 652054, 2013. max response, negative = inhibition, %. D(3) dopamine receptor (Homo sapiens), P35462. actives 2.5% (n = 360,000). D3R cells, DiscoveRx beta-arrestin luminescence, antagonist mode; stronger effect = lower value; in the data active = max response below about -50%; note: % is set by controls: 0 for no effect and ±100 for the full control effect
#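 Cells expressing the human receptor were seeded at 1500 cells/well, incubated overnight at 37 degrees C in 5% CO2, then exposed to library compounds with dopamine controls for 90 minutes at 37 degrees C before luminescent detection.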
# DRD3 agonist – qHTS of D3 Dopamine Receptor Agonist: qHTS; D(3) dopamine receptor (Homo sapiens), P35462; D3R DiscoveRx beta-arrestin cells, luminescence, 90 min; max activation, %; actives 0.58% (n = 410,000); in the data active = max activation above about 30%; note: 0% is about no effect
#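 Agonist-mode cell screen: cells plated at 1500/well and incubated overnight at 37 °C, then exposed to library compounds for 90 min at 37 °C. Detection reagent was added for 30–60 min at room temperature, and luminescence was read.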
# * hit, by the source's call; · = not tested or not shown. Rows were chosen to be rich in hits. Some 2.9% of all compounds tested hit in one or more screens of this group.
SMILES,TSHR antag,B2AR arrestin,D3 antag,DRD3 agonist
COc1ccc(F)cc1C(=O)C1CCCN(Cc2cccn2-c2cccnc2)C1 (centres undefined),-8,-1%,-96*,-21
CCc1ccc2c(c1)C(=O)C(=O)N2CCS(=O)(=O)c1ccccc1,-3,-2%,-26,-5
CCc1ccccc1NC(=O)c1ccc2c(O)c(S(=O)(=O)c3ccccc3)c(=O)[nH]c2c1,·,·,·,3
Cc1ccc(-c2nn3c(C)nnc3c3ccccc23)cc1S(=O)(=O)NC(C)c1ccccc1 (centres undefined),-26,1%,-54*,-11
C#CCN(C[C@@H]1[C@@H](OC(=O)Nc2cccs2)[C@@H](OC(=O)Nc2cccs2)Cn2c(=O)ccc(=O)n21)S(=O)(=O)c1ccc(C)cc1,·,·,-4,-2
CCC(c1nnnn1C1CCCCC1)N(Cc1ccco1)Cc1cc2ccc(OC)cc2[nH]c1=O (centres undefined),-4,2%,-3,4
COc1ccc(CNS(=O)(=O)c2cc(Br)cc3c2N(C(C)=O)C(C)C3)cc1 (centres undefined),-5,0%,-89*,0
O=C(NNC(=O)C1CCN(Cc2cccc(F)c2)CC1)c1cccc(Cl)c1,6,0%,-10,-20
COc1cc(/C=N/n2c(=S)[nH]nc(C)c2=O)cc([N+](=O)[O-])c1O,13,0%,-15,-12
Cc1ccc2nc(Cl)c3cc(C(=O)NCCCN4CCCC4)sc3c2c1,8,0%,-59*,-11
CC(=O)Nc1cccc(-c2ccnc3c2CC(C(=O)Nc2ccc4c(c2)OCO4)O3)c1 (centres undefined),·,·,-55*,-15
COc1cc(Cl)cc2c1Sc1ccccc1/C2=C/CCN(C)C,-13,-1%,-77*,1
CN(CC(=O)Nc1cccc(C#N)c1)Cc1ccc(Cl)cc1,-6,0%,-74*,-18
COC(=O)Nc1cc([N+](=O)[O-])ccc1OC,-1,-2%,9,4
CC(=O)OCCNc1cc(Sc2nc3ccccc3[nH]2)c2nonc2c1[N+](=O)[O-],-88*,-1%,-79*,-28
CCOc1ccc(CCNC(=O)c2c(C)oc3ncn(CC(C)C)c(=O)c23)cc1,·,·,·,1
CCCC(=NC(C)CC)C1=C(O)CC(c2ccccc2)CC1=O (centres undefined),-88*,0%,0,-7
CCOC(=O)CSc1nc2ccccc2n2cnnc12,7,0%,-51*,-9
CCc1ccc(NC(=O)CC2C(=O)N(c3ccc(Cl)cc3)C(=O)N2Cc2cccs2)cc1 (centres undefined),·,·,·,43*
O=c1c(N2CCCCC2)csc2ccc(F)cc12,·,·,·,7
COc1ccccc1CC(=O)N(CCC1=CCCCC1)c1c(N)n(Cc2ccccc2)c(=O)[nH]c1=O,12,8%,-83*,-15
Cc1ccc(NC(=O)CN2CCCC2)cc1,4,-1%,-8,-13
O=C(O)c1cc(Br)ccc1NS(=O)(=O)c1cccc2nsnc12,-9,-1%,16,6
Cc1ccc(SCCOCCN2CC(C)OC(C)C2)cc1 (centres undefined),-15,-1%,-6,-17
Cc1ccc(S(=O)(=O)N2CCN(C3CC4CCC3C4)CC2)cc1 (centres undefined),-3,-1%,-61*,-23
SMILES,TSHR antag,B2AR arrestin,D3 antag,DRD3 agonist
Cc1ccc(S(=O)(=O)/N=C2/NC(=O)/C(=C/c3ccc(Br)o3)S2)cc1,-25,0%,13,-1
COc1ccc(OCC(=O)NNC(=O)c2ccccn2)cc1,-2,-1%,-82*,-9
CCCCN(C)C(=O)C1CCCN(c2ncnc3onc(C)c23)C1 (centres undefined),·,·,·,-6
CCC[C@@H](CN1CCC[C@H]1CN1C(N)=NC[C@@H]1Cc1ccccc1)N1C[C@@H]([C@H](C)CC)N(CCc2ccc(Cl)c(Cl)c2)C1=N,13,0%,-64*,-47
OC1(c2ccc(F)cc2)CCN(Cc2cccnc2)CC1,17,0%,-61*,-5
COc1ccc(CCNC(=O)c2cc3sccc3n2Cc2ccc(Cl)cc2)cc1OC,·,·,·,-13
CCN(CC)c1ccc(NC(=O)Cn2nnc(-c3cccc(OC)c3OC)n2)c(C)c1,-5,0%,16,31*
COc1ccc(/C=C/C(=O)c2ccc(Cl)s2)cc1O,-1,1%,-72*,-8
